From PubChem BioAssay (Tox21)
Inconclusive results are not listed. Calls of active or inactive are those of the source. Calls come from the whole dose curve; as a rule, active = well fitted cell-killing curve with a large enough effect in the repeat runs; inconclusive = weak or mixed curves, or effect the other way; inactive = no such curve, though single readings can be large or run the other way.

experiment: qHTS assay to identify small molecule agonists of the RXR signaling pathway - cell viability counter screen (AID 1159529); conditions: RXR-alpha-bla HEK293T viability, CellTiter-Glo, 16 h; series mostly up to 76.8 µM; activity change, negative = cytotoxicity: at the top concentration; note: nearly all actives have a fitted effect of over 50% in size
Text: National Center for Advancing Translational Sciences [NCATS]
NIH Chemical Genomics Center [NCGC]
U.S. Environmental Protection Agency [EPA]
National Institutes of Environmental Health Sciences [NIEHS]
National Toxicology Program [NTP]
U.S. Food and Drug Administration [FDA]
The Retinoid X receptor (RXR), a nuclear hormone receptor expressed in liver, spleen, placenta, epidermis, central nervous system. These receptors are able to form homo and heterodimers with other nuclear receptors and due to this heterodimerizing ability, RXR functions as master regulators producing diverse physiological effects. Three subtypes of RXR exist; alpha, beta and gamma. Retinoid X receptor alpha (RXR-alpha) has potential roles in metabolic signaling pathways, skin alopecia, dermal cysts, cardiac development, insulin sensitization etc. Therefore screening environmental chemicals on RXR-alpha signaling can be used for the studies focused on such therapeutic applications. For quantification of RXR-alpha ligands signaling, GeneBLAzer RXR alpha-UAS-bla HEK 293T (Life Technologies, Carlsbad, CA) cells containing a beta-lactamase reporter-gene under control of Retinoid X receptor-alpha response element were used to screen Tox21 10K library. The cytotoxicity of the Tox21 compound library against the RXR-alpha HEK 293T cell line was tested in parallel by measuring cell viability using CellTiter-Glo assay (Promega Corporation, Madison, WI) in the same wells.
Tox21 Assay Protocol Summary:
RXR-alpha HEK 293T cells were dispensed at 2,000 cells/6 uL of assay medium containing 2% charcoal-stripped FBS using a Multidrop Combi (ThermoFisher Scientific, Waltham, MA) dispenser. The assay was performed in black wall/clear-bottom 1536-well plates (Greiner Bio-One North America Inc. Monroe, NC). Tetraoctyl ammonium bromide was used as a positive control in the cytotoxicity screen. After the assay plates were incubated at 37 C and 5% CO2 for 5 hr, 23 nL of compounds dissolved in DMSO, positive control or DMSO only were transferred to the assay plate by a Pintool station (Kalypsys, San Diego, CA). The assay plates were incubated at 37 C and 5% CO2 for 16 hr. One uL of LiveBLAzer B/G FRET substrate (Life Technologies) was added using a Flying Reagent Dispenser (FRD) (Aurora Discovery, San Diego, CA) and the plates were incubated at room temperature for 2 hr. Fluorescence intensity (405 nm excitation, 460/530 nm emission) was measured using an Envision plate reader (PerkinElmer, Shelton, CT). For cytotoxicity, 4 uL/well of CellTiter-Glo reagent was added into the assay plates using an FRD. After 30 min incubation at room temperature, the luminescence intensity was measured using a ViewLux plate reader (PerkinElmer).
% is set by controls: 0 for no effect and ±100 for the full control effect.

SMILES	activity change, negative = cytotoxicity
CN(C)CCc1c[nH]c2ccc(C[C@H]3COC(=O)N3)cc12	2.08% [at 35.3 µM] (inactive)
O=c1[nH]c(=O)c2cn[nH]c2[nH]1	-0.711% (inactive)
BrCCOc1ccccc1	5.38% (inactive)
CCOCCOCCOC(C)=O	8.91% (inactive)
O=C(O)P(=O)(O)O	-0.442% [at 35.3 µM] (inactive)
Cc1ccccc1OCC(=O)O	-0.0412% (inactive)
CC(C)(C)NCC(O)COc1cccc2c1CCC(=O)N2 (stereo not given)	0.063% [at 35.3 µM] (inactive)
CCOC(=O)CC	8.81% (inactive)
CC(=O)Oc1ccc(C(C)=O)cc1	15.8% (inactive)
CC[C@@]1(c2ccccc2)NC(=O)N(C)C1=O	7.56% [at 35.3 µM] (inactive)
N#Cc1ccccc1C#N	4.1% (inactive)
Cc1cccc(N)n1	-1.43% (inactive)
O=Cc1ccccc1S(=O)(=O)O	0.231% (inactive)
CCc1ccc(CC)cc1	-0.235% (inactive)
CCCCCCCCCCCCCCCC/C=C/C1CC(=O)OC1=O (stereo not given)	0.188% [at 35.3 µM] (inactive)
CCCCCC(=O)CC	6.98% (inactive)
Nc1cc(S(=O)(=O)O)ccc1O	1.93% (inactive)
CCOc1ccccc1OCCN[C@H](C)Cc1ccc(OC)c(S(N)(=O)=O)c1	-4.97% [at 35.3 µM] (inactive)
CC12CCCC=C1C(=O)OC2=O (stereo not given)	0.692% (inactive)
CCCCCCCOC(C)=O	0.323% (inactive)

SMILES	activity change, negative = cytotoxicity
CC1(C)CC(N)CC(C)(C)N1	1.3% (inactive)
NC(=O)CC[C@@H](N)C(=O)O	-0.128% [at 35.3 µM] (inactive)
CCCCCCC(=O)c1ccccc1	3.29% (inactive)
Cc1ccc(O)c(C(=O)c2ccccc2)c1	-28% (inactive)
Cc1cc(=O)oc2cc(O[C@@H]3SC[C@@H](O)[C@H](O)[C@H]3O)ccc12	2.23% [at 35.3 µM] (inactive)
CCCCCCCCOCCC#N	6.76% (inactive)
CC(=O)SC[C@@H](C)C(=O)N1CCC[C@H]1C(=O)N[C@@H](Cc1ccccc1)C(=O)O	5.44% [at 35.3 µM] (inactive)
CC(C)C(=O)Nc1cccc(C2CN3CCSC3=N2)c1 (stereo not given)	-1.75% [at 35.3 µM] (inactive)
CC(=O)c1c(C)cc(C(C)(C)C)cc1C	0.635% (inactive)
Nc1nc(Cl)cc(Cl)n1	3.46% (inactive)
C/C=C(\C)C(=O)OC/C=C(\C)CCC=C(C)C	0.723% (inactive)
CC(C)(O)c1ccc(C(C)(C)O)cc1	6.39% (inactive)
CC(C)(C)C(=O)CC(=O)C(C)(C)C	6.28% (inactive)
CCCCCCCCCCCBr	-3.06% [at 35.3 µM] (inactive)
NC[C@H]1O[C@H](O[C@H]2[C@H](O)[C@@H](O[C@H]3O[C@H](CO)[C@@H](O)[C@H](N)[C@H]3O)[C@H](N)C[C@@H]2N)[C@H](N)[C@@H](O)[C@@H]1O	3.13% [at 15.8 µM] (inactive)
C=CC(=O)OCC[N+](C)(C)C	-2.84% (inactive)
O=Cc1ccc(C(=O)O)cc1	6.59% (inactive)
O=P(O)(O)C(O)(Cc1cccnc1)P(=O)(O)O	-11% [at 35.3 µM] (inactive)
CO/N=C(\C(=O)O)c1csc(NC(=O)CCl)n1	13.8% [at 35.3 µM] (inactive)
CC(C)c1cc(C(C)C)cc(C(C)C)c1	13.9% (inactive)
